Values joined by “and” are separate entries in the source; they are usually repeats but may differ in a detail not shown here. Equal values may be shown once. Screen size: about 5,500 compounds; about 2,000 (36%) were called active. About 18% were inconclusive and are not listed. Rule as the data show it: active = normalized growth mostly below about 0.91 (no sharp cut-off); inconclusive = no clear call, values can overlap the other calls; inactive = mostly above about 0.92. Some of the results follow.
Test: chemical genetic growth profiling, strain panel (AID 1159580);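 also: tested at 20 µM; growth read once vehicle control cultures reached saturation at 30 °C; 1 = growth at the plate median or of vehicle wells; lower values mean less growth of the strain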
Settings: S. cerevisiae deletion strains, growth OD

Measured: normalized growth

CN(C)c1nc(N(C)C)nc(N(C)C)n1
inactive: locus YAL021C, strain ccr4, stronger effect = lower value 0.992 | locus YAL026C, strain drs2, stronger effect = lower value 0.979 | locus YAL030W, strain snc1, stronger effect = lower value 1 | locus YAL040C, strain CLN3, stronger effect = lower value 0.972 | locus YBL061C, strain skt5, stronger effect = lower value 0.959 | locus YBR009C, strain hhf1, stronger effect = lower value 0.97 | locus YBR021W, strain FUR4, stronger effect = lower value 1 | locus YBR023C, strain chs3, stronger effect = lower value 0.969 | locus YBR171W, strain sec66, stronger effect = lower value 0.976 | locus YBR229C, strain ROT2, stronger effect = lower value 1.01 | locus YBR231C, strain swc5, stronger effect = lower value 0.971 | locus YBR279W, strain paf1, stronger effect = lower value 1.01 | locus YCL011C, strain gbp2, stronger effect = lower value 0.959 | locus YCL016C, strain dcc1, stronger effect = lower value 0.966 | locus YCL029C, strain bik1, stronger effect = lower value 1.03 | locus YCL061C, strain MRC1, stronger effect = lower value 0.979 | locus YCL069W, strain vba3, stronger effect = lower value 0.986 | locus YCR088W, strain abp1, stronger effect = lower value 0.989 | locus YDL005C, strain med2, stronger effect = lower value 0.984 | locus YDL035C, strain GPR1, stronger effect = lower value 1.02 | locus YDL040C, strain nat1, stronger effect = lower value 0.991 | locus YDL074C, strain BRE1, stronger effect = lower value 0.991 | locus YDL101C, strain DUN1, stronger effect = lower value 1.01 | locus YDL134C, strain PPH21, stronger effect = lower value 1.01 | locus YDL185W, strain tfp1, stronger effect = lower value 1.02 | locus YDL192W, strain arf1, stronger effect = lower value 1.02 | locus YDR001C, strain nth1, stronger effect = lower value 0.977 | locus YDR069C, strain doa4, stronger effect = lower value 0.979 | locus YDR101C, strain arx1, stronger effect = lower value 1.01 | locus YDR137W, strain rgp1, stronger effect = lower value 0.924 | locus YDR150W, strain NUM1, stronger effect = lower value 1 | locus YDR159W, strain sac3, stronger effect = lower value 0.963 | locus YDR162C, strain NBP2, stronger effect = lower value 1.02 | locus YDR195W, strain ref2 0.998 | locus YDR297W, strain sur2, stronger effect = lower value 0.981 | locus YDR318W, strain mcm21, stronger effect = lower value 1.02 | locus YDR334W, strain swr1, stronger effect = lower value 0.942 | locus YDR335W, strain msn5, stronger effect = lower value 0.97 | locus YDR363W, strain ESC2, stronger effect = lower value 1.03 | locus YDR388W, stronger effect = lower value 1.02 | locus YDR392W, strain spt3, stronger effect = lower value 0.899 | locus YDR502C, strain sam2, stronger effect = lower value 1.01 | locus YEL003W, strain gim4, stronger effect = lower value 0.987 | locus YEL037C, strain rad23, stronger effect = lower value 0.988 | locus YEL061C, strain CIN8 (second series), stronger effect = lower value 0.976 | locus YEL061C, strain CIN8, stronger effect = lower value 1 | locus YER002W, strain NOP16, stronger effect = lower value 0.995 | locus YER015W, strain faa2, stronger effect = lower value 0.969 | locus YER016W, strain bim1, stronger effect = lower value 0.987 | locus YER110C, stronger effect = lower value 1.02 | locus YER111C, strain swi4, stronger effect = lower value 0.981 | locus YER155C, strain BEM2 (second series), stronger effect = lower value 0.975 | locus YER155C, strain BEM2, stronger effect = lower value 1 | locus YER167W, strain BCK2, stronger effect = lower value 1.01 | locus YFR010W, strain ubp6, stronger effect = lower value 0.956 | locus YGL078C, strain dbp3, stronger effect = lower value 1.01 | locus YGL086W, strain mad1, stronger effect = lower value 1 | locus YGL167C, strain pmr1, stronger effect = lower value 0.975 | locus YGL173C, strain kem1, stronger effect = lower value 0.959 | locus YGL227W, strain vid30, stronger effect = lower value 0.989 | locus YGL240W, strain doc1, stronger effect = lower value 0.966 | locus YGL248W, strain PDE1, stronger effect = lower value 1.01 | locus YGL253W, strain hxk2, stronger effect = lower value 0.987 | locus YGR078C, strain PAC10, stronger effect = lower value 1 and 0.999 | locus YGR135W, strain pre9, stronger effect = lower value 1.03 | locus YGR252W, strain gcn5, stronger effect = lower value 1.05 | locus YHR013C, strain ard1, stronger effect = lower value 0.964 | locus YHR027C, strain rpn1, stronger effect = lower value 0.959 | locus YHR030C, strain SLT2, stronger effect = lower value 1.01 and 0.974 | locus YHR079C, strain IRE1 (second series), stronger effect = lower value 1.02 | locus YHR079C, strain IRE1, stronger effect = lower value 0.981 | locus YHR094C, strain hxt1, stronger effect = lower value 1.02 | locus YHR129C, strain ARP1, stronger effect = lower value 1.01 | locus YHR142W, strain chs7, stronger effect = lower value 0.929 | locus YHR200W, strain rpn10, stronger effect = lower value 1.02 | locus YIL066C, strain RNR3, stronger effect = lower value 1.01 | locus YIL073C, strain SPO22, stronger effect = lower value 1.09 | locus YIL125W, strain kgd1, stronger effect = lower value 1.02 | locus YIR030C, strain dcg1, stronger effect = lower value 1.03 | locus YJL092W, strain hpr5, stronger effect = lower value 0.988 | locus YJL095W, strain BCK1 (second series), stronger effect = lower value 0.975 | locus YJL095W, strain BCK1, stronger effect = lower value 1 and 0.97 | locus YJL115W, strain asf1, stronger effect = lower value 0.959 | locus YJL129C, strain trk1, stronger effect = lower value 0.999 | locus YJL134W, strain LCB3, stronger effect = lower value 1.01 | locus YJL154C, strain vps35, stronger effect = lower value 0.986 | locus YJL164C, strain tpk1, stronger effect = lower value 0.989 | locus YJL166W, strain qcr8, stronger effect = lower value 0.958 | locus YJL168C, strain set2, stronger effect = lower value 1.01 | locus YJL187C, strain SWE1 (second series), stronger effect = lower value 1 | locus YJL187C, strain SWE1, stronger effect = lower value 0.978 | locus YJR043C, strain POL32, stronger effect = lower value 1.01 | locus YJR066W, strain TOR1, stronger effect = lower value 0.947
